Columns and labels:
Assay in all cases: DAPPL (digital affinity profiling via proximity ligation, sequencing); 10 mM Tris-HCl pH 7.5, 50 mM NaCl, 1 mM DTT, 4% glycerol, room temperature, 30 min; GST-TFs on glutathione beads, 16-mer random dsDNA library, 0.1% formaldehyde crosslink after washing; high values mean tight binding
Details in all cases: protein: recombinant; tags: N-terminal GST; dsDNA, one strand shown
ERF = target: T1, ERF (Homo sapiens, UniProt P50548 1-548)
T1 sequence: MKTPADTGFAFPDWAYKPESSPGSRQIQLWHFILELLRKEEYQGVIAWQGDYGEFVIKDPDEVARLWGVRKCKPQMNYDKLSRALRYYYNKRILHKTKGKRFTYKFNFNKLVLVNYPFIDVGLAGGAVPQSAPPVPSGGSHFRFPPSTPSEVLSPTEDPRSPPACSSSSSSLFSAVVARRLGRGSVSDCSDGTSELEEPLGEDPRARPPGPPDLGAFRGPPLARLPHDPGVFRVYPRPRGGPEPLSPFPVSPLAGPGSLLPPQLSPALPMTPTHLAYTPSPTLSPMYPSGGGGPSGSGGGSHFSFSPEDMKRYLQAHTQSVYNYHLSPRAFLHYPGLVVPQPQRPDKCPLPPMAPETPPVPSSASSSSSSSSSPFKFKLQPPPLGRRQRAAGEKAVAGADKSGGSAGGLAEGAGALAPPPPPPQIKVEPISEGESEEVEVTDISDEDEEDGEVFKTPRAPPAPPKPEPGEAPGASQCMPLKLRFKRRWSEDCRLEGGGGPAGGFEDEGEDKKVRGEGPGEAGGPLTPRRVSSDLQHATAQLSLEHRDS
In short: (§1)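 Binding signal is defined as a hexamer's read frequency for one factor over its frequency for the tag-only sample. To obtain reads, GST-fused human transcription factors were expressed in yeast, captured on glutathione beads, barcoded with DNA and pooled with that sample. Pools met 200 nmole of a 16-mer random double-stranded DNA library in Tris/NaCl/DTT/glycerol buffer for 30 min at room temperature before washing, 0.1% formaldehyde crosslinking, proximity ligation (BsaI/T4 ligase, 1 h, 37 °C), PCR and Illumina NextSeq500 sequencing.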

ETV3L = target: T2, ETV3L (Homo sapiens, UniProt Q6ZN32 1-361)
T2 sequence: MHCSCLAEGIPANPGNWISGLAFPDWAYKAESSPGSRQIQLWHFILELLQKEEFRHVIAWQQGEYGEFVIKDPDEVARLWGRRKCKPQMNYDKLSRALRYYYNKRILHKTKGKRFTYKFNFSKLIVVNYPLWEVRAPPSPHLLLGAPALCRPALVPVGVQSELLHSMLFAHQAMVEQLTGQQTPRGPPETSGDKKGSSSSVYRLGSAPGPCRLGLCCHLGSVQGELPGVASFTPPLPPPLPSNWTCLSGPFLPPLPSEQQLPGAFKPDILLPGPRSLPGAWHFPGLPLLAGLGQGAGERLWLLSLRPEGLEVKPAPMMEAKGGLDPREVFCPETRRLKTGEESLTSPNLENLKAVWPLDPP
In short: as §1

ETS2 = target: T3, ETS2 (Homo sapiens, UniProt P15036 1-469)
T3 sequence: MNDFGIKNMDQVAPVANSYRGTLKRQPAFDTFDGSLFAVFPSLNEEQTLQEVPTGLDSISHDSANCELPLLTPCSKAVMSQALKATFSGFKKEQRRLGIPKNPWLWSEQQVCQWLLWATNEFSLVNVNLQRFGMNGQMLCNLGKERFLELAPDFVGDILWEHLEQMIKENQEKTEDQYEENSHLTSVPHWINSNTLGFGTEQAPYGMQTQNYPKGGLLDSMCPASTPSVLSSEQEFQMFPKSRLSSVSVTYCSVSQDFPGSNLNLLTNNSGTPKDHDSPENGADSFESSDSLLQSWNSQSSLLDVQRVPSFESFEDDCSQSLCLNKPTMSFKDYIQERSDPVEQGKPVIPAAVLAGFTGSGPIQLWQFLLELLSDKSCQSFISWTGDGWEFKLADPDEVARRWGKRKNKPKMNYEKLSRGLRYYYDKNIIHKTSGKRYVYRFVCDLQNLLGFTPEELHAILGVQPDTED
In short: as §1

SPDEF = target: T4, SPDEF (Homo sapiens, UniProt O95238 1-335)
T4 sequence: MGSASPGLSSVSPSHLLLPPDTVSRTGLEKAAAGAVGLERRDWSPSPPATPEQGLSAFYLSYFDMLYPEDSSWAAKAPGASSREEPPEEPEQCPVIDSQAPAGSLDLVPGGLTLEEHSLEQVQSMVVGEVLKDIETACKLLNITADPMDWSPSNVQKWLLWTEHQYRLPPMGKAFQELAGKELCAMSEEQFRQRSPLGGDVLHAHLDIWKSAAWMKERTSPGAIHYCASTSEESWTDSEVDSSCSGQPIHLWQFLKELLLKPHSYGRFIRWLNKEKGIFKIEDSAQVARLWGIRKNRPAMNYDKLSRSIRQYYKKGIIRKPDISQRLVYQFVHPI
In short: as §1

ETV7 = target: T5, ETV7 (Homo sapiens, UniProt Q9Y603 1-341)
T5 sequence: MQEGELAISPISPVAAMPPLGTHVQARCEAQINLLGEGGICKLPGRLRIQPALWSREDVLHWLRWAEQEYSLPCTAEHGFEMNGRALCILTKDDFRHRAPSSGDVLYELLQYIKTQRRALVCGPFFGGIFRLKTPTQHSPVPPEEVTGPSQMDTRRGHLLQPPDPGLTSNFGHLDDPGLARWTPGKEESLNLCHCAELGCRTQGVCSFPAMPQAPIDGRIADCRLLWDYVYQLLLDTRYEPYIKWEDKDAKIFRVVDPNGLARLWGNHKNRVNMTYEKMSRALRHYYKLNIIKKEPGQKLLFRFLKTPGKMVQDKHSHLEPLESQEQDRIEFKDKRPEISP
In short: as §1

ELF5 = target: T6, ELF5 (Homo sapiens, UniProt Q9UKW6-2 1-255)
T6 sequence: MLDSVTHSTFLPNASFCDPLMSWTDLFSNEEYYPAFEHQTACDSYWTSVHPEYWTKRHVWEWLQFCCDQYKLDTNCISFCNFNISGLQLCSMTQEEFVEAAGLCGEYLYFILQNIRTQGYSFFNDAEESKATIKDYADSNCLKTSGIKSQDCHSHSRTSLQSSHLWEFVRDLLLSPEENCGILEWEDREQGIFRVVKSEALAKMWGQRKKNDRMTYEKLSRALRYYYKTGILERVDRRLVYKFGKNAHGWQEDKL
In short: as §1

ETV3 = target: T7, ETV3 (Homo sapiens, UniProt P41162-2 1-143)
T7 sequence: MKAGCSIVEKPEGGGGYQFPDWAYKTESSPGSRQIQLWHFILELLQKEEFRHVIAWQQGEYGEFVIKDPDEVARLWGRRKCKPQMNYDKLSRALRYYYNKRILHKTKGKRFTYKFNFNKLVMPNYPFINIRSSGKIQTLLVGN
In short: as §1

ETV6 = ETV6 (Homo sapiens, UniProt P41212 1-452)
Chain of ETV6 (P41212 whole entry): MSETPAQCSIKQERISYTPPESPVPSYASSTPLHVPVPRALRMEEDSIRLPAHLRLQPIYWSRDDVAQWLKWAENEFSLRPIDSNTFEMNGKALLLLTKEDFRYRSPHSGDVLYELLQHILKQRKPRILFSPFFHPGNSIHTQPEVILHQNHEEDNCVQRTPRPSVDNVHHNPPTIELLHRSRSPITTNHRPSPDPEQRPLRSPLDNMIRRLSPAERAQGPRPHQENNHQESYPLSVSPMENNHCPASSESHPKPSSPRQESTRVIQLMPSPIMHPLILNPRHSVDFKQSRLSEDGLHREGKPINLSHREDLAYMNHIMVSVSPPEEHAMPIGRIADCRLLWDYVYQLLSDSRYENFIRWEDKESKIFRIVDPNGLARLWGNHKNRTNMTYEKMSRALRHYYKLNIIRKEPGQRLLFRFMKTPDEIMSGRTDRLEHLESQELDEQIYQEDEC
In short: as §1

Sequence	binding signal (ERF)	binding signal (ETV3L)	binding signal (ETS2)	binding signal (SPDEF)	binding signal (ETV7)	binding signal (ELF5)	binding signal (ETV3)	binding signal (ETV6)
CTAGAT	1.24 fold enrichment (6-mer frequency, TF over GST control)	1.34 fold enrichment (6-mer frequency, TF over GST control)	1.2 fold enrichment (6-mer frequency, TF over GST control)	1.26 fold enrichment (6-mer frequency, TF over GST control)	1.2 fold enrichment (6-mer frequency, TF over GST control)	1.11 fold enrichment (6-mer frequency, TF over GST control)	1.19 fold enrichment (6-mer frequency, TF over GST control)	1.05 fold enrichment (6-mer frequency, TF over GST control)
TTATGC	1.16 fold enrichment (6-mer frequency, TF over GST control)	1.33 fold enrichment (6-mer frequency, TF over GST control)	1.28 fold enrichment (6-mer frequency, TF over GST control)	1.37 fold enrichment (6-mer frequency, TF over GST control)	1.44 fold enrichment (6-mer frequency, TF over GST control)	1.29 fold enrichment (6-mer frequency, TF over GST control)	1.34 fold enrichment (6-mer frequency, TF over GST control)	1.31 fold enrichment (6-mer frequency, TF over GST control)
AGCACT	1.44 fold enrichment (6-mer frequency, TF over GST control)	1.42 fold enrichment (6-mer frequency, TF over GST control)	1.43 fold enrichment (6-mer frequency, TF over GST control)	1.4 fold enrichment (6-mer frequency, TF over GST control)	1.43 fold enrichment (6-mer frequency, TF over GST control)	1.52 fold enrichment (6-mer frequency, TF over GST control)	1.39 fold enrichment (6-mer frequency, TF over GST control)	1.44 fold enrichment (6-mer frequency, TF over GST control)
ACTCAA	1.16 fold enrichment (6-mer frequency, TF over GST control)	1.21 fold enrichment (6-mer frequency, TF over GST control)	1.23 fold enrichment (6-mer frequency, TF over GST control)	1.16 fold enrichment (6-mer frequency, TF over GST control)	1.05 fold enrichment (6-mer frequency, TF over GST control)	1.15 fold enrichment (6-mer frequency, TF over GST control)	1.13 fold enrichment (6-mer frequency, TF over GST control)	1.26 fold enrichment (6-mer frequency, TF over GST control)
AACCCC	1.03 fold enrichment (6-mer frequency, TF over GST control)	1.18 fold enrichment (6-mer frequency, TF over GST control)	1.21 fold enrichment (6-mer frequency, TF over GST control)	1.14 fold enrichment (6-mer frequency, TF over GST control)	1.11 fold enrichment (6-mer frequency, TF over GST control)	1.13 fold enrichment (6-mer frequency, TF over GST control)	1.07 fold enrichment (6-mer frequency, TF over GST control)	1.18 fold enrichment (6-mer frequency, TF over GST control)
GTACTT	1.64 fold enrichment (6-mer frequency, TF over GST control)	1.87 fold enrichment (6-mer frequency, TF over GST control)	2.02 fold enrichment (6-mer frequency, TF over GST control)	2.57 fold enrichment (6-mer frequency, TF over GST control)	2.11 fold enrichment (6-mer frequency, TF over GST control)	2.51 fold enrichment (6-mer frequency, TF over GST control)	1.97 fold enrichment (6-mer frequency, TF over GST control)	2.47 fold enrichment (6-mer frequency, TF over GST control)
GCCTAC	1.12 fold enrichment (6-mer frequency, TF over GST control)	1.29 fold enrichment (6-mer frequency, TF over GST control)	1.23 fold enrichment (6-mer frequency, TF over GST control)	1.12 fold enrichment (6-mer frequency, TF over GST control)	1.08 fold enrichment (6-mer frequency, TF over GST control)	1.17 fold enrichment (6-mer frequency, TF over GST control)	1.3 fold enrichment (6-mer frequency, TF over GST control)	1.19 fold enrichment (6-mer frequency, TF over GST control)
TGACCC	1.4 fold enrichment (6-mer frequency, TF over GST control)	1.3 fold enrichment (6-mer frequency, TF over GST control)	1.38 fold enrichment (6-mer frequency, TF over GST control)	1.49 fold enrichment (6-mer frequency, TF over GST control)	1.4 fold enrichment (6-mer frequency, TF over GST control)	1.4 fold enrichment (6-mer frequency, TF over GST control)	1.39 fold enrichment (6-mer frequency, TF over GST control)	1.28 fold enrichment (6-mer frequency, TF over GST control)
